# High-throughput results from PubChem BioAssay.
# TCR act: activates T cell receptor signaling. primary human leukocytes, anti-CD3, IL-2 HTRF, 48 h. Potency, µM (highest dose often 9.22 µM), for the others: top-dose activation of IL-2 secretion, usual class: activators. 330,000 tested, under 10 active. AID 504894; note: % of control where 0% means no effect
#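 Readout: HTRF IL-2, Eu-cryptate/d2 antibody pair, 320nm excitation, 665nm emission. Stimulus: a-CD3 beads, no co-stimulation. Cells: primary human leukocytes. Exposure: 48 hr with compound.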
# Sfp PPTase inh: Sfp phosphopantetheinyl transferase inhibition; Q9F4F7; Potency, µM, for inactives: largest response in the series, negative = inhibition, most hits filed as inhibitors; actives 3.5% (n = 310,000); Biochemical Sfp PPTase activity, qHTS;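 note: the enzyme is Sfp with the accession as filed and its product quenches rhodamine fluorescence; potency is the fitted concentration of half-maximal effect; 0% = enzyme reaction without inhibitor and -100% = no enzyme wells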
#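 Step 1, compound plus 15 nM Sfp-PPTase, 15 min, room temperature. Step 2, add rhodamine-CoA (5 uM) and BHQ-2-YbbR (12.5 uM). Step 3, read 525/598 nm fluorescence at 0 and 30 min.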
# uPA surface inh: blocks generation of uPA at the cell surface. cell surface uPA generation assay, qHTS. Potency, µM (doses to about 38.3 µM), without a hit: at the highest dose activity change, negative = inhibition, usual class: inhibitors. actives 0.31% (n = 330,000). AID 540303; active = well fitted inhibition curve with a large enough effect; inconclusive = small, poorly fitted or top-dose-only effect; inactive = no such curve, though single readings can be large or run the other way; tested in mouse RAW 264.7 cells; note: potency is the fitted concentration of half-maximal effect; % is set by controls: 0 for no effect and ±100 for the full control effect; nearly all actives have a fitted effect of over 55% in size
# ClpP mod: qHTS Assay for Activators of ClpP | purified B. subtilis ClpP, FRET peptide cleavage, 20 min | AID 651965, 2013 | actives 1.9% (n = 340,000) | Potency, µM (titrated, usually from 57.5 µM), without a hit: top-dose activity change, negative = active; active = well fitted falling curve with a large enough effect; inconclusive = small, poorly fitted or top-dose-only effect; inactive = no such curve, though single readings can be large or run the other way; note: potency is the fitted concentration of half-maximal effect; the source files actives as falling curves though it sought activators and does not explain the sign; nearly all actives have a fitted effect of over 65% in size
# Target sequence (P80244 whole entry, looked up): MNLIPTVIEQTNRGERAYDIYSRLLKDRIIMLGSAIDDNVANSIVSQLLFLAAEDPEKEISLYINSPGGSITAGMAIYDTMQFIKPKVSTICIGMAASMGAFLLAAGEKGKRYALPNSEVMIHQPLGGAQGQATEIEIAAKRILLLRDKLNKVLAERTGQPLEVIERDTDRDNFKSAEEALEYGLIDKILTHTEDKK
#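 FRET quenching reversal measured ClpP activation: 10 microg/mL B. subtilis ClpP at pH 8 with the FRET-FV decapeptide, read at 430 nm after 320 nm excitation. The 20-min minus 0-min signal was scaled between DMSO/no-enzyme wells and ADEP (5.8 microM final).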
# Starred values were filed as active, the others as inactive; ? = inconclusive; · = no result given; [ ] = remark or other dose. Compounds with a hit are over-represented: about 4.2% of the library has one in this group of screens. Unless noted, calls come from the whole dose curve; as a rule, active = well fitted curve in the direction sought with a large enough effect; inconclusive = small, poorly fitted or top-dose-only effect, or another doubt; inactive = no such curve, though single readings can be large; an effect the other way counts as inactive or inconclusive.
SMILES,TCR act,Sfp PPTase inh,uPA surface inh,ClpP mod
CC(=O)Nc1sc2c(c1C(c1ccccn1)N1CCCC1)CCCC2 (centres undefined),-4.3%,44.7µM*,2.5%,1.7%
Cc1c(C(=O)N2CCN(c3ccc([N+](=O)[O-])cc3)CC2)sc2ncn(CC(=O)N3CCOCC3)c(=O)c12,-6.0%,13.0%,0.0%,·
Cc1cccc(-n2cnc(C(=O)NC3CCCCCC3)c2)n1,10.6%,16.8%,-3.6%,0.9%
COc1ccc(CCn2c(C)cc(C(=O)CCl)c2C)cc1OC,14.2%,15.6%,8.91µM*,-0.7%
CC1CCCN(C(=O)CCc2nnc(-c3ccc4c(c3)OCO4)o2)C1 (centres undefined),-0.3%,7.4%,-3.8%,?
CC(=O)Nc1nnc(S(=O)(=O)N2CCN(c3ccc(Cl)cc3[N+](=O)[O-])CC2)s1,13.2%,11.4%,1.8%,-1.8%
O=C(Cn1nc(-c2ccc(Cl)cc2)ccc1=O)NCCCN1CCN(Cc2ccccc2)CC1,-1.6%,5.8%,-3.7%,31.6µM*
Cc1cc(-n2c(SCC(=O)NCc3ccccc3)nc3ccsc3c2=O)ccc1Cl,·,·,·,-2.2%
COc1ccc(CCNC(=O)C/C(C)=N/NC(=O)COc2ccc(C)cc2Br)cc1OC,-2.7%,7.3%,-6.4%,·
Cc1nc(NC(=S)NC(=O)c2ccco2)sc1C(=O)N(C)C,-1.3%,22.4µM*,8.8%,0.4%
COc1cccc(CN2CCN(Cc3ccco3)CC2)c1,-3.5%,44.7µM*,-6.3%,1.0%
COc1ccccc1NC(=O)CSC(N)=O,-0.4%,44.7µM*,-5.6%,-0.2%
CCN(CC(=O)Nc1c(F)cccc1F)C(=O)c1cn2ccccc2n1,-1.2%,·,5.4%,?
COc1ccc(COC(=O)c2cccc(S(=O)(=O)N3CCN(C(C)=O)CC3)c2)cc1F,5.9%,·,?,-29.9%
COc1ccc(C2CC(=O)c3cnc4c(-c5ccc(F)cc5)c(C)nn4c3C2)cc1OC (centres undefined),·,·,·,0.6%
c1ccc(CSc2nc3ccccc3[nH]2)cc1,-1.8%,6.4%,-0.6%,·
CCOc1cccc(C2C=C(c3ccc4c(c3)OCO4)NC(c3cccc(Br)c3)N2)c1O (centres undefined),·,·,·,-0.6%
CCCCN1CC(N2CCN(CCN(C)C)CC2)CS1(=O)=O (centres undefined),·,·,·,-1.1%
CCC1CCCCN1S(=O)(=O)c1cc2c3c(c1)CC(=O)N3CCC2 (centres undefined),·,·,·,-1.0%
Cc1c(NC(=O)Oc2ccccc2)sc(=S)n1C,2.1%,56.2µM*,4.9%,-2.3%
Cc1noc(C)c1C(=O)OCC(=O)/C=C1/N(C)c2ccccc2C1(C)C,2.3%,·,4.7%,·
CC[C@H](C)[C@H](NC(=O)[C@H](Cc1ccccc1)NC(=O)[C@H](CC(C)C)NC(=O)[C@H](CCSC)NC(=O)[C@H](CCC(=O)O)NC(=O)[C@H](CCC(=O)O)NC(=O)[C@H](CC(=O)O)NC(=O)[C@H](CO)NC(=O)[C@@H]1CCCN1C(=O)[C@H](CCCCN)NC(=O)[C@@H](N)[C@@H](C)O)C(=O)N[C@@H](Cc1ccc(O)cc1)C(=O)NCC(=O)N[C@@H](Cc1cnc[nH]1)C(=O)N[C@@H](Cc1ccc(O)cc1)C(=O)N[C@@H](CCCCN)C(=O)N[C@@H](CCC(N)=O)C(=O)N[C@@H](C)C(=O)N[C@H](C(=O)N[C@H](C(=O)NCC(=O)N[C@@H](CC(=O)O)C(=O)N[C@H](C(=O)N[C@@H](CC(N)=O)C(=O)N[C@H](C(=O)N[C@@H](CCC(=O)O)C(=O)N[C@@H](CCCNC(=N)N)C(=O)N1CCC[C@H]1C(=O)NCC(=O)N[C@@H](CCSC)C(=O)N[C@@H](CC(C)C)C(=O)N[C@@H](CC(=O)O)C(=O)N[C@@H](Cc1ccccc1)C(=O)N[C@H](C(=O)O)[C@@H](C)O)[C@@H](C)O)[C@@H](C)CC)C(C)C)[C@@H](C)O,·,-3.7%,·,·
CCc1nnc(NC(=O)CN2C(=O)/C(=C/c3cc(OC)c(OC)c(OC)c3)SC2=S)s1,11.2%[46.1 µM],50.1µM*,10.8%,0.4%
Cc1ccc(/C=N/Nc2nncn2N)cc1,2.1%,39.8µM*,-19.0%,·
COc1cc(-c2noc(C)c2C#Cc2ccccn2)cc(OC)c1OC,-4.2%,-7.1%,0.355µM*,-3.3%
SMILES,TCR act,Sfp PPTase inh,uPA surface inh,ClpP mod
COc1cc(/C=N/Nc2nc3ccccc3[nH]2)cc(OC)c1O,1.4%[46.1 µM],14.1µM*,-10.3%,-11.7%
CCOc1cccc(-c2c(C(=O)N/N=C(\C)c3ccccn3)nnn2-c2nonc2N)c1,-3.6%,31.6µM*,?,2.0%
Cc1cccc(NC(=O)C(C)C(=O)c2ccccc2)c1 (centres undefined),-2.0%,7.5%,6.0%,2.2%
NCCCCCCCCCCNS(=O)(=O)c1cccc2c(Cl)cccc12,·,50.1µM*,·,-3.8%
Cc1ccc(C(=O)C2=C(O)C(=O)N(Cc3ccco3)C2c2cccc(Cl)c2)o1 (centres undefined),·,-23.5%,-2.0%,1.0%
CCCOc1ccc(OC(=O)c2cn(-c3ccc(OC)cc3)c(=O)c3ccccc23)cc1,·,·,·,-18.2%
CCc1nc2ccc(C(=O)NCCc3ccco3)cc2nc1CC,-13.6%,-7.6%,-2.3%,1.5%
CCCCNC(=O)c1ccc2nc(-c3ccco3)c(-c3ccco3)nc2c1,-6.3%[46.1 µM],31.6µM*,12.8%,-6.5%
O=C(Nc1ccc(F)cc1F)c1noc2c1CCc1ccccc1-2,·,·,·,-15.7%
Cc1c(C)n(CCc2ccccc2)c2ncnc(NN)c12,9.7%,-19.1%,-6.0%,-15.9%
c1ccc2c(c1)CCN(c1ncnc3c1[nH]c1ccccc13)C2,-7.9%,-8.5%,-11.2%,20µM*
CCc1ccc2c(CN3CCN(S(=O)(=O)c4cccs4)CC3)cc(=O)oc2c1,-4.5%[46.1 µM],8.4%,-13.4%,31.6µM*
CC1(C)Cc2nc3sc4c(SCC(=O)NCc5ccco5)ncnc4c3cc2CO1,6.1%,?,-8.3%,-4.6%
CCCOC1CCCN(C(=O)CCc2nnc(-c3ccc4c(c3)OCO4)o2)C1 (centres undefined),-14.2%,2.3%,4.7%,20µM*
O=C(COC(=O)Cn1cc(C(F)(F)F)ccc1=O)Nc1ccc(Br)cc1F,-11.3%,·,0.5%,25.1µM*
O=C(Nc1ccc(N2CCCCC2)cc1)c1ccc([N+](=O)[O-])o1,8.1%,7.0%,-3.4%,·
CCC1=C2CC[C@H]3C(=O)N(C)C(=O)[C@H]3[C@H]2[C@@]2(Cc3ccccc3)C(=NCC3CC3)OC(=O)N2C1=O,·,19.2%,·,·
CCCCN(C(=O)c1cccc2c(=O)c(C)c(-c3ccccc3)oc12)c1ccccc1,0.1%[46.1 µM],-21.5%,-17.5%,-0.4%
COc1ccc(-c2nc(C#N)c(N3CC(C)OC(C)C3)o2)cc1OC (centres undefined),1.4%[46.1 µM],-6.8%,4.2%,0.708µM*
CCN(CC)CCCNC(=O)Cn1c(-c2cccs2)cc2cc(Cl)ccc21,·,·,·,28.2µM*
O=C(Nc1cccc(C(F)(F)F)c1)c1cccnc1N1CCN(c2ccccc2)CC1,1.5%,22.4µM*,-16.3%,-5.4%
CCCCNC(=O)[C@@H]1CC=C[C@@H]2CCN(Cc3ccccc3)C(=O)[C@@H]21,·,·,·,-0.4%
COc1cccc(C(=O)OCC(=O)NC23CC4CC(CC(C4)C2)C3)c1,1.7%,·,-0.2%,-3.0%
COc1ccccc1N=NNc1ccc(S(=O)(=O)NC(C)=O)cc1,·,·,·,-0.2%
S=C(NCc1cccnc1)Nc1cccc2ccccc12,-1.5%[46.1 µM],-0.5%,4.5%,0.7%
SMILES,TCR act,Sfp PPTase inh,uPA surface inh,ClpP mod
CCCCNC(=O)Cc1c(O)c2ccccc2[nH]c1=O,1.2%,-12.3%,-1.9%,20µM*
CC(C)c1nn2c(=O)cc(COC(=O)c3ccco3)nc2s1,·,·,·,-2.2%
CCc1ccc(CNC(=O)Cc2ccc(NC(=O)N3CCSc4ncccc43)cc2)cc1,·,·,·,-13.4%
Cc1ccc(-n2c(N)c(C(=O)NCc3cccnc3)sc2=S)cc1,1.4%,35.5µM*,1.5%,-0.4%
Cc1cc(=O)[nH]c2ccccc12,6.0%,12.5%,2.0%,-17.4%
COc1ccc(N2C(=O)C(Cl)=C(Nc3ccccc3O)C2=O)cc1,-79.7%,44.7µM*,-5.8%,31.6µM*
Cc1ccccc1/C=N\NC(=O)c1csnn1,-1.7%,14.1µM*,-4.0%,3.1%
